# Inconclusive results are not listed. Active and inactive are the calls of the source. Unless noted, calls come from the whole dose curve; as a rule, active = well fitted curve in the direction sought with a large enough effect; inconclusive = small, poorly fitted or top-dose-only effect, or another doubt; inactive = no such curve, though single readings can be large; an effect the other way counts as inactive or inconclusive.
# Legend:
# [1] = qHTS drug screen for cell cycle checkpoint inhibitors in PARPi-resistant BRCA-mutant ovarian cancer cell lines. (AID 1963452; calls by dose curve; note: potency is the fitted concentration of half-maximal effect); conditions: PEO1/OlaR viability, CellTiter-Glo luminescence, 96 h; for Z-AUC: stronger effect = lower value
# How it was run: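 PEO1, PEO4 and PEO1/OlaR ovarian cancer cells, 600 per well, exposed 96 h at 37C to a dilution series. Viability read by CellTiter-Glo luminescence, normalized to DMSO and empty wells; activity summarized as Z-AUC.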
# [2] = Quantitative High-Throughput drug screen in 47 multiple myeloma cell lines against the NCATS MIPE library collection: XG6_PLB cell viability assay (AID 1919865); conditions: XG6 myeloma viability, CellTiter-Glo ATP luminescence, 48 h; series mostly up to 45.8 µM; note: nearly all actives have a fitted effect of over 40% in size; note: potency is the fitted concentration of half-maximal effect
# How it was run: (§1)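 Inhibition of viability over 48 h was scored by ATP content (CellTiter-Glo) in 500-cell wells. Zero and full viability were defined by media-only and DMSO-only wells.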
# [3] = Quantitative High-Throughput drug screen in 47 multiple myeloma cell lines against the NCATS MIPE library collection: OPM2_DSMZ cell viability assay (AID 1919872); conditions: OPM2 myeloma viability, CellTiter-Glo ATP luminescence, 48 h; series mostly up to 45.8 µM; note: nearly all actives have a fitted effect of over 30% in size; note: potency is the fitted concentration of half-maximal effect
# How it was run: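 CellTiter-Glo luminescence (ATP) after 48 h compound exposure, 37C/5% CO2; 500 cells/well; MIPE 4.0 approved/investigational drugs pinned in; DMSO = 100%, media only = 0% viability.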
# [4] = qHTS profiling for inhibitors of Plasmodium falciparum proliferation (AID 504749); note: potency is the fitted concentration of half-maximal effect;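 for activity, negative = inhibition: 0% = DMSO vehicle and full inhibition = artemisinin control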; for all read-outs here: nearly all actives have a fitted effect of over 60% in size; conditions: P. falciparum in erythrocytes, SYBR Green DNA, 72 h; for activity, negative = inhibition: at 28.7 µM (top of the series)
# How it was run: (§2)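 Infected RBCs, 0.3% parasitemia/2.5% Hct final; cpd 72 h, 37 C, 5% CO2; lysis buffer with saponin/triton/SYBR Green I, o/n RT dark; FI 485/535; norm. to artemisinin (0.29 uM) and DMSO.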
# 3D7 = experiment: as above; conditions: P. falciparum in erythrocytes, SYBR Green DNA, 72 h; series mostly up to 28.7 µM
# How it was run: as §2
# 7G8 = experiment: as above; conditions: P. falciparum in erythrocytes, SYBR Green DNA, 72 h; series mostly up to 28.7 µM
# How it was run: as §2
# [5] = KB-8-5-11 P-gp reporter qHTS against the NCATS DSHEA and TCM libraries (AID 1919977); conditions: KB-8-5-11 cells; series mostly up to 26.1 µM; note: 0% is about no effect
# How it was run: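 Cells were seeded, allowed ~4 h to attach, dosed by pin tool (substance titrations), incubated ~72 h at 37C, then lysed with CellTiter-Glo for 30 min at room temperature before luminescence reading.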
# [6] = Quantitative High-Throughput drug screen in 47 multiple myeloma cell lines against the NCATS MIPE library collection: SKMM1_PLB cell viability assay (AID 1919863); conditions: SKMM1 myeloma viability, CellTiter-Glo ATP, 48 h; viability: stronger effect = lower value; note: nearly all actives have a fitted effect of over 35% in size
# How it was run: as §1
# [7] = Quantitative High-Throughput drug screen in 47 multiple myeloma cell lines against the NCATS MIPE library collection: VP6_DJ cell viability assay (AID 1919867); conditions: ATP luminescence, 48 h; series mostly up to 45.8 µM; note: nearly all actives have a fitted effect of over 40% in size; note: potency is the fitted concentration of half-maximal effect
# How it was run: as §1
# [8] = Quantitative High-Throughput drug screen in 47 multiple myeloma cell lines against the NCATS MIPE library collection: KMS11_JCRBsus cell viability assay (AID 1919873); conditions: KMS11 myeloma viability, CellTiter-Glo ATP luminescence, 48 h; series mostly up to 45.8 µM; note: nearly all actives have a fitted effect of over 50% in size
# How it was run: as §1
# [9] = Quantitative High-Throughput drug screen in 47 multiple myeloma cell lines against the NCATS MIPE library collection: KMS28BM_JCRB cell viability assay (AID 1919874); conditions: CellTiter-Glo ATP, 48 h; series mostly up to 45.8 µM; note: nearly all actives have a fitted effect of over 35% in size; note: potency is the fitted concentration of half-maximal effect
# How it was run: as §1
# [10] = Quantitative High-Throughput drug screen in 47 multiple myeloma cell lines against the NCATS MIPE library collection: PCM6_Riken cell viability assay (AID 1919870); conditions: CellTiter-Glo ATP, 48 h; series mostly up to 45.8 µM; note: nearly all actives have a fitted effect of over 30% in size
# How it was run: as §1
# [11] = qHTS for identification of novel therapeutic agents for treatment of microphthalmiaassociated transcription factor (MiT) renal cell carcinoma (RCC) (AID 1963991); conditions: CellTiter-Glo, 48 h, stronger effect = lower value
# How it was run: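 Three TFE3-fusion RCC lines (UOK109, UOK124, UOK145), 500 cells/well in complete medium, were treated with MIPE 4.0 compounds for 48 hours at 37 C. Viability was by CellTiter-Glo luminescence, normalized to DMSO (100%) and empty wells (0%); curves fitted over 11 concentrations.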
# [12] = Quantitative High-Throughput drug screen in 47 multiple myeloma cell lines against the NCATS MIPE library collection: U266_ATCC cell viability assay (AID 1919864); conditions: U266 myeloma viability, CellTiter-Glo ATP luminescence, 48 h; series mostly up to 45.8 µM; note: nearly all actives have a fitted effect of over 35% in size; note: potency is the fitted concentration of half-maximal effect
# How it was run: as §1
# [13] = Quantitative High-Throughput drug screen in 47 multiple myeloma cell lines against the NCATS MIPE library collection: PE2_PLB cell viability assay (AID 1919869); conditions: PE2_PLB myeloma cells viability, ATP luminescence, 48 h; series mostly up to 45.8 µM; note: nearly all actives have a fitted effect of over 35% in size
# How it was run: as §1
# [14] = Quantitative High-Throughput drug screen in 47 multiple myeloma cell lines against the NCATS MIPE library collection: XG1_PLB cell viability assay (AID 1919866); conditions: CellTiter-Glo ATP, 48 h; series mostly up to 45.8 µM; note: nearly all actives have a fitted effect of over 35% in size; note: potency is the fitted concentration of half-maximal effect
# How it was run: as §1
# [15] = Quantitative High-Throughput drug screen in 47 multiple myeloma cell lines against the NCATS MIPE library collection: UTMC2_PLB cell viability assay (AID 1919868); conditions: CellTiter-Glo ATP luminescence, 48 h; viability (% of DMSO control): at 45.8 µM (top of the series); note: potency is the fitted concentration of half-maximal effect; nearly all actives have a fitted effect of over 55% in size
# How it was run: as §1
# [16] = Quantitative High-Throughput drug screen in 47 multiple myeloma cell lines against the NCATS MIPE library collection: RPMI8226_ATCC cell viability assay (AID 1919871); conditions: RPMI8226 myeloma viability, CellTiter-Glo ATP luminescence, 48 h; series mostly up to 45.8 µM; note: nearly all actives have a fitted effect of over 30% in size
# How it was run: as §1
# [17] = measured here: PEO1 parental Z-AUC
# [18] = TFE3-RCC UOK109 viability, measured here: UOK109 Z-AUC
# [19] = TFE3-RCC viability, measured here: UOK124 Z-AUC
# [20] = TFE3-RCC viability, measured here: UOK145 Z-AUC
structure (smiles),measurement,setting,value
C/C=C(/C)C(=O)O[C@H]1C(C)=C2[C@H]([C@@H]1OC(=O)CCCCCCC)[C@@](C)(OC(C)=O)C[C@H](OC(=O)CCC)[C@@]1(O)[C@H]2OC(=O)[C@@]1(C)O,Potency,[1],0.0098 µM (active)
same,Z-AUC,[1]; [17],-2.42
same,Z-AUC,[1]; measured here: PEO4 Z-AUC,-2.66
O=C(N[C@@H](COc1ccc2[nH]c(=O)[nH]c2c1)c1ccccc1)c1cccn(Cc2ccc(F)c(F)c2)c1=O,Potency,[2],18.7 µM (active)
same,Potency,[3],inactive
same,Z-AUC,[1],-0.315 (inactive)
same,Z-AUC,[1]; [17],0.00624
same,Z-AUC,[1]; measured here: PEO4 Z-AUC,0.64
CCCCCCCCCC(CC)c1ccc(S(=O)(=O)O)cc1 (stereo unspecified),"activity, negative = inhibition",[4]; parasite line A,4.98% (inactive)
same,"activity, negative = inhibition",[4]; parasite line B,0.132% (inactive)
same,Potency,3D7,inactive
same,Potency,7G8,inactive
NC(=O)CN1CC(O)CC1=O (stereo unspecified),"activity, negative = inhibition",[4]; parasite line A,3.26% (inactive)
same,"activity, negative = inhibition",[4]; parasite line B,7.69% (inactive)
same,Potency,3D7,inactive
same,Potency,7G8,inactive
O=C(O)c1ccccc1O,outcome,[5],inactive
CCCN1CCO[C@@H]2c3cc(O)ccc3OC[C@H]21,Z-AUC,[1],0.538 (inactive)
same,Z-AUC,[1]; [17],0.85
same,Z-AUC,[1]; measured here: PEO4 Z-AUC,0.552
CC(=Cc1csc(C)n1)[C@@H]1C[C@H]2O[C@]2(C)CCC[C@H](C)[C@@H](O)[C@@H](C)C(=O)C(C)(C)[C@@H](O)CC(=O)O1,viability,[6],69.9% (inactive)
same,Potency,[2],inactive
same,Potency,[7],inactive
same,Potency,[3],inactive
same,Potency,[8],inactive
same,Potency,[9],inactive
C#C[C@]1(O)C=C[C@@H]2[C@@H]3CCC4=CC(=O)CC[C@@H]4[C@H]3CC[C@@]21CC,viability,[6],126% (inactive)
same,Potency,[10],inactive
same,Potency,[3],inactive
same,Potency,[9],inactive
same,z-score,[11]; [18],1.02
same,z-score,[11]; [19],0.666
same,z-score,[11]; [20],-1.42
C=C1C[C@H]2[C@H]3CCC(=O)[C@@]3(C)CC[C@@H]2[C@@]2(C)C=CC(=O)C=C12,Potency,[12],20.9 µM (active)
same,Potency,[3],inactive
same,Potency,[9],inactive
C[C@]12CC[C@@H]3[C@@H](CCC4=CC(=O)CC[C@@H]43)[C@@H]1CC[C@@H]2OC(=O)CCc1ccccc1,Potency,[12],inactive
same,Potency,[13],inactive
same,Potency,[10],inactive
same,Potency,[3],inactive
same,Potency,[8],inactive
same,Potency,[9],inactive
same,Z-AUC,[1],-0.102 (inactive)
same,Z-AUC,[1]; [17],-0.728
same,Z-AUC,[1]; measured here: PEO4 Z-AUC,-0.686
same,z-score,[11]; [18],0.952
same,z-score,[11]; [19],0.605
same,z-score,[11]; [20],-2.12
O=C(O)C(Cl)Cl,"activity, negative = inhibition",[4]; parasite line A,7.93% (inactive)
same,"activity, negative = inhibition",[4]; parasite line B,-3.72% (inactive)
same,Potency,3D7,inactive
same,Potency,7G8,inactive
COC(=O)[C@@H](N)CCCN=C(N)N[N+](=O)[O-],Potency,[12],inactive
same,Potency,[2],inactive
same,Potency,[14],inactive
same,Potency,[3],inactive
same,Potency,[8],inactive
same,Potency,[9],inactive
same,Z-AUC,[1],-0.673 (inactive)
same,Z-AUC,[1]; [17],-0.429
same,Z-AUC,[1]; measured here: PEO4 Z-AUC,-0.589
same,"activity, negative = inhibition",[4]; parasite line A,8.8% (inactive)
same,"activity, negative = inhibition",[4]; parasite line B,10.5% (inactive)
same,Potency,3D7,inactive
same,Potency,7G8,inactive
CCCCCCCCCCCCCCCC[N+](C)(C)C,Potency,[4]; parasite line A,11.2 µM (active)
same,Potency,3D7,8.91 µM (active)
same,Potency,7G8,11.2 µM (active)
Cc1c(N)nc([C@H](CC(N)=O)NC[C@@H](N)C(N)=O)nc1C(=O)N[C@H](C(=O)N[C@@H](C)[C@H](O)[C@@H](C)C(=O)N[C@@H](C(=O)NCCc1nc(-c2nc(C(=O)NCCC[S+](C)C)cs2)cs1)[C@@H](C)O)C(O[C@H]1O[C@H](CO)[C@H](O)[C@@H](O)[C@@H]1O[C@H]1O[C@H](CO)[C@@H](O)[C@H](OC(N)=O)[C@H]1O)c1cnc[nH]1 (stereo partly specified),viability,[6],89.3% (inactive)
same,Potency,[2],0.59 µM (active)
same,Potency,[14],0.209 µM (active)
same,Potency,[7],16.6 µM (active)
same,Potency,[15],0.209 µM (active)
same,Potency,[16],inactive
same,Potency,[3],2.35 µM (active)
same,Potency,[8],inactive
same,Potency,[9],7.43 µM (active)
CC[N+]1(CCOC(=O)C(O)(c2ccccc2)c2ccccc2)CCCCC1,"activity, negative = inhibition",[4]; parasite line A,-23.7% (inactive)
same,"activity, negative = inhibition",[4]; parasite line B,-20.1% (inactive)
same,Potency,3D7,inactive
CC(=O)[O][Hg][c]1ccccc1,Potency,[4]; parasite line A,3.98 µM (active)
same,Potency,[4]; parasite line B,6.31 µM (active)
same,Potency,3D7,12.6 µM (active)
same,Potency,7G8,1 µM (active)
CN[C@@H]1C[C@@H](c2ccc(Cl)c(Cl)c2)c2ccccc21,Potency,3D7,inactive
same,Potency,7G8,10 µM (active)

# From PubChem BioAssay (NCATS)
